PubChem BioAssay AID2717 (Broad Institute, 2010)
Among all 300,000 compounds or so, about 3,200 (1.1%) were called active. What follows is part of a selection rich in actives, with near analogues and random picks from the rest. A number with no mark means an inactive call. Rule as the data show it: active = inhibition above about 75%; inconclusive = no clear call, values can overlap the other calls; inactive = below that; tested in HMLE shEcad cells.

Test: cancer stem cell viability inhibitors, primary screen, luminescence (AID 2717)
Details: cancer stem cell-like cells viability, at 7.5 µM, stronger effect = higher value

Compound | inhibition
O=C1C2(Cl)C3(Cl)C4(Cl)C(Cl)(Cl)C5(Cl)C3(Cl)C1(Cl)C5(Cl)C24Cl (stereo not given) | 101% (active)
O=C1NC(=O)N(Cc2ccco2)C(=O)/C1=C\c1ccc(-c2ccc(F)cc2)o1 | -3.26%
COC(=O)C1=C(c2cccc(OCc3ccccc3)c2)C[C@@H]2CC[C@H]1N2C(=O)NCc1ccc(Br)cc1 | 30%
Cc1ccc(P(=S)(c2ccc(C)o2)N2CCOCC2)o1 | 76.5% (active)
CCC(=O)c1ccc(OCC(=O)N2CCN(CC(=O)Nc3ccc(C)cc3)CC2)cc1 | -4.41%
N=c1ccccn1Cc1ccccc1 | 1.97%
COC(=O)C1=C(c2ccc(Cl)c(C(F)(F)F)c2)C[C@@H]2CC[C@H]1N2C(=O)NC1CC1 | -14.7%
CC(=O)NC(=O)NC(C)Cc1ccccc1 (stereo not given) | -9.41%
CC(Cc1cccs1)NCc1ccc(Cl)cc1 (stereo not given) | -5.86%
COC(=O)C1=C(c2ccc(F)cc2OCc2ccccc2)C[C@@H]2CC[C@H]1N2C(=O)NCc1ccc2[nH]ccc2c1 | 9.97%
CC(Cc1ccccc1)NC=O (stereo not given) | -4.89%
CCC1(C)CC(CCNCc2ccc(N(C)C)cc2)(c2ccc(F)cc2)CCO1 (stereo not given) | 15%
C[C@]12CCC3C(CC[C@H]4C[C@@H](O)CC[C@]34C)C1CC[C@@H]2O (stereo not given in full) | -19.5%
CC(Cc1ccccc1)NCCC(c1ccccc1)c1ccccc1 (stereo not given) | 86.3% (active)
O=C(O)C1CSC(c2cccnc2)N1 (stereo not given) | -4.58%
C[C@]12CC[C@H](O)CC1=C([N+](=O)[O-])CC1C2CC[C@@]2(C)C1CC[C@@H]2O (stereo not given in full) | 19.8%
C[C@]12CC[C@H](O)C[C@H]1CC[C@@H]1C2CC[C@]2(C)[C@@H](C3=CC(=O)OC3)[C@@H](O)C[C@]12O (stereo not given in full) | 85% (active)
C[C@]12CCC3C(CC[C@H]4C[C@@H](O)CC[C@]34C)C1C[C@@H](O)[C@H]2O (stereo not given in full) | -9.01%
O=C1NC(=O)N(CCc2ccc(F)cc2)C(=O)/C1=C/C=C/c1ccccc1 | 89.8% (active)
COC(=O)C1=C(c2ccc(-c3ccccc3)c(F)c2)C[C@@H]2CC[C@H]1N2C(=O)NCc1ccc(F)cc1 | 36.3%
N#Cc1ccc(Cn2cc(C(=O)c3ccco3)c3ccccc32)cc1 | 6.82%
COc1ccc(Br)cc1CNCCc1cccc(Cl)c1 | 35.5%
O=C(O)COc1ccccc1/C=C1\C(=O)NC(=O)N(CCC2=CCCCC2)C1=O | -7.06%
COC(=O)C1=C(c2c(C)noc2C)C[C@@H]2CC[C@H]1N2C(=O)NCc1ccc2c(c1)OCO2 | 2.81%
Cc1ccc(-n2c(C)cc(/C=C3\C(=O)NC(=O)N(C)C3=O)c2C)cc1C | -18.6%
COC(=O)C1=C(c2ccccc2OCc2ccccc2)C[C@@H]2CC[C@H]1N2C(=O)NCc1ccc(OC)cc1 | 6.19%
CCCCCCCCCCCCn1ccc(=N)cc1 | 102% (active)
Nc1ccc([N+](=O)[O-])cc1 | 22.2%
COC(=O)C1=C(c2ccc(F)cc2OCc2ccccc2)C[C@@H]2CC[C@H]1N2C(=O)NCc1ccc(Cl)cc1 | 15.5%
COc1ccc(-c2nn(CCC#N)cc2C(=O)O)cc1 | 1.09%
